This passage reports binding signal results from paper PMC7862700, “An all-to-all approach to the identification of sequence-specific readers for epigenetic DNA modifications on cytosine”.

Common to all, as to assay: DAPPL (digital affinity profiling via proximity ligation, sequencing); 10 mM Tris-HCl pH 7.5, 50 mM NaCl, 1 mM DTT, 4% glycerol, room temperature, 30 min; GST-TFs on glutathione beads, 16-mer random dsDNA library, 0.1% formaldehyde crosslink after washing; high values mean tight binding
Holding throughout (details): protein: recombinant; tags: N-terminal GST; dsDNA, one strand shown

One assay addresses T1, FLI1 (Homo sapiens, UniProt Q01543 1-452).
T1 sequence: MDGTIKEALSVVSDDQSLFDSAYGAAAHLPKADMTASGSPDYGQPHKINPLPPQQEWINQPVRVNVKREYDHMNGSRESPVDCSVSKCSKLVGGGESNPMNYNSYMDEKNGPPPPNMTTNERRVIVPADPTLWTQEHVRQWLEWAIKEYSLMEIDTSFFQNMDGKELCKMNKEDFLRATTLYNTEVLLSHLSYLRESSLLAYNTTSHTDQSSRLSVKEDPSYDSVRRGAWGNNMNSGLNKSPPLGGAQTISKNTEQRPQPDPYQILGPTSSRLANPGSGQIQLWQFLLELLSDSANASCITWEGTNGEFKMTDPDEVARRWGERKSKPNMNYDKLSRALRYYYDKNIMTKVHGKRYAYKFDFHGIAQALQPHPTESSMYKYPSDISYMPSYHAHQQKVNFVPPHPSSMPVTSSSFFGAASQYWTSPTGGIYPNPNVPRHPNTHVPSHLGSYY
In outline: (§1)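 Human transcription factors carrying a GST fusion were produced in yeast, bound to glutathione beads, tagged with DNA barcodes and pooled together with a tag-only sample. Each pool was held with 200 nmole of a random double-stranded 16-mer DNA library in Tris/NaCl/DTT/glycerol buffer for 30 min at room temperature, then washed, crosslinked in 0.1% formaldehyde, proximity-ligated with BsaI/T4 ligase (1 h, 37 °C), PCR-amplified and sequenced on an Illumina NextSeq500. Binding signal is the read frequency of each hexamer for a given factor divided by its frequency in the tag-only sample.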

In the next assay the target is T2, ELK1 (Homo sapiens, UniProt P19419 1-428).
T2 sequence: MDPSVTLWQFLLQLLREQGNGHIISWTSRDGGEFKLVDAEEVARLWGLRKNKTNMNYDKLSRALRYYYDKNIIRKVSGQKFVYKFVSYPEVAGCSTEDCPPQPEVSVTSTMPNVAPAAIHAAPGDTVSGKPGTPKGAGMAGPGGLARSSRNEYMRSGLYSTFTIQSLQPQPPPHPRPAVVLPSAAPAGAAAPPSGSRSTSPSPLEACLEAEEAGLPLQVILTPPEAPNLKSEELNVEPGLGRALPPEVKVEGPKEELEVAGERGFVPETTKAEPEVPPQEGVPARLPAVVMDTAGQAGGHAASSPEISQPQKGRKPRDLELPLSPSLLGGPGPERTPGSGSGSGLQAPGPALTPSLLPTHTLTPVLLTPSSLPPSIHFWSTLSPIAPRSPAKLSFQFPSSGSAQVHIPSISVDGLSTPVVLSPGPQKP
In a few lines: as §1

For another assay, the target named is T3, GABPA (Homo sapiens, UniProt Q06546 1-454).
T3 sequence: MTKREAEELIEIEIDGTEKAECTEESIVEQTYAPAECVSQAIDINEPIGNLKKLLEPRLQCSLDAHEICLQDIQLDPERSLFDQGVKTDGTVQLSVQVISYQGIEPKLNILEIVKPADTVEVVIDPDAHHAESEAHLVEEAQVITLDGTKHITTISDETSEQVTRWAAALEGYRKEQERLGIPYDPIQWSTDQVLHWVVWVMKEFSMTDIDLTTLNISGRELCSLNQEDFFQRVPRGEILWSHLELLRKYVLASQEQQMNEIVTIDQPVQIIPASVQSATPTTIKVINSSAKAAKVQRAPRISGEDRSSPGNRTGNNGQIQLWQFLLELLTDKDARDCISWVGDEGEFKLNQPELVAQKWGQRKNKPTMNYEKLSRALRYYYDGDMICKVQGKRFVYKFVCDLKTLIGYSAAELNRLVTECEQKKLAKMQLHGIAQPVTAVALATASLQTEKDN
In a few lines: as §1

Another assay addresses T4, ERG (Homo sapiens, UniProt P11308 1-479).
T4 sequence: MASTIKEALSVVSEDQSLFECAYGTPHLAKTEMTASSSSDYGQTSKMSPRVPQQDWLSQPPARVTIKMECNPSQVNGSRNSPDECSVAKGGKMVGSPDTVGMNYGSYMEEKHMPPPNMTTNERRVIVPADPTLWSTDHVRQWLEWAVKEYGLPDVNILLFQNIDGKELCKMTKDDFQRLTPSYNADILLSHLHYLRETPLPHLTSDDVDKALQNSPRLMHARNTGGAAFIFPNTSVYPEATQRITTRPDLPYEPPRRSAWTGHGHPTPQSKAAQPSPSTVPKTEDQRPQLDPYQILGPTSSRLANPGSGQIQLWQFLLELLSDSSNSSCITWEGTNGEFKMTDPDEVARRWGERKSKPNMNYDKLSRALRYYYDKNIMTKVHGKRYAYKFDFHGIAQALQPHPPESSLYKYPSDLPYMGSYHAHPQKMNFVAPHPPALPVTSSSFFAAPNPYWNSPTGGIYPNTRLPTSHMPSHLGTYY
In a few lines: as §1

The target in another assay is ELF1 (Homo sapiens, UniProt P32519 1-619). In a few lines: as §1
The next assay addresses T5, EHF (Homo sapiens, UniProt Q9NZC4 1-300).
T5 sequence: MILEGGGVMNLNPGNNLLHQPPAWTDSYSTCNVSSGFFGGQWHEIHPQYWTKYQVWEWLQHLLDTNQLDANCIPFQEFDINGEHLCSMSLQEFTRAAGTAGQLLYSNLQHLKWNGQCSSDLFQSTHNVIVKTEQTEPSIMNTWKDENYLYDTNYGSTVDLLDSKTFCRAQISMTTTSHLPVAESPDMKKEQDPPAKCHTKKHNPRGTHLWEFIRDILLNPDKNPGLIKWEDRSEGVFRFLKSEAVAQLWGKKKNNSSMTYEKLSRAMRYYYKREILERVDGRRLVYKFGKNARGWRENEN
In outline:
as §1

The next assay concerns the target SPI1 (Homo sapiens, UniProt P17947 1-270). In outline: as §1
For the next assay, the target named is SPIB (Homo sapiens, UniProt Q01892 1-262). In outline:
as §1

In the next assay the target is T6, ELK3 (Homo sapiens, UniProt P41970 1-407).
T6 sequence: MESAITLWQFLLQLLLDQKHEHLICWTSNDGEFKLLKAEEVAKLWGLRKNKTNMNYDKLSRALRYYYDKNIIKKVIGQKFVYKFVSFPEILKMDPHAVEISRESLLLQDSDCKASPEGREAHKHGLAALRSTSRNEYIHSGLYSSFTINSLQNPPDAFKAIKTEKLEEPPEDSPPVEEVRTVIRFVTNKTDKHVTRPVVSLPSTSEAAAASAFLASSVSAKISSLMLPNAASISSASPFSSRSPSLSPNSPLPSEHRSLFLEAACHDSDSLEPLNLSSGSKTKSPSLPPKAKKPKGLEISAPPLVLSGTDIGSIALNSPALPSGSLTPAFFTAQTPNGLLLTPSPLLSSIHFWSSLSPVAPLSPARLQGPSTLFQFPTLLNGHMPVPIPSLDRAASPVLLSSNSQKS
In a few lines: as §1

Sequence of ELF1 (P32519 whole entry): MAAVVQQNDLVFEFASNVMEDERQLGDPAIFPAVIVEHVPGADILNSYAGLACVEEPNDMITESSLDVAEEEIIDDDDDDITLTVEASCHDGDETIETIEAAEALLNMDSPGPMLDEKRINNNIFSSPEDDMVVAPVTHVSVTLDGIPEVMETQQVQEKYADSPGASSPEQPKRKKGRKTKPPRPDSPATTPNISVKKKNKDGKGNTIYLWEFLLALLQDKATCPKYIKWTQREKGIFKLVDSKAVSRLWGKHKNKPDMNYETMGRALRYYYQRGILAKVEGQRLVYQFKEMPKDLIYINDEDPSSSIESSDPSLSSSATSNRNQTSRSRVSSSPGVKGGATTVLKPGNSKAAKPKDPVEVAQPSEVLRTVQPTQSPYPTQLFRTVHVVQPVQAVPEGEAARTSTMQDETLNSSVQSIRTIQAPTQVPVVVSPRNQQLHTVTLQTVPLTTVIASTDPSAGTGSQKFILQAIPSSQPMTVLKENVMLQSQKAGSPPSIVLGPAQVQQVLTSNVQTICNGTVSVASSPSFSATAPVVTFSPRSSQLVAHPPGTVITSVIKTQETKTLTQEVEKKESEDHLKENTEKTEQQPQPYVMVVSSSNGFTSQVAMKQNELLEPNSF
Sequence of SPIB (Q01892 whole entry): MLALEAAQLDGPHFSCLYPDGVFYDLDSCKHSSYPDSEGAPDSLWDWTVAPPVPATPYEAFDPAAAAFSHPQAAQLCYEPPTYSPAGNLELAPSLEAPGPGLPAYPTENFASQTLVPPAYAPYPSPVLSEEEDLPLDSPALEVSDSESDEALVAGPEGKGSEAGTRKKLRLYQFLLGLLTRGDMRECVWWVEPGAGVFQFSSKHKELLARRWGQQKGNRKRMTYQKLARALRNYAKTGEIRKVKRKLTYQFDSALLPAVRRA

TCCGCA: the binding signal was 2.2 fold enrichment (6-mer frequency, TF over GST control) with FLI1; 2.22 fold enrichment (6-mer frequency, TF over GST control) with ELK1; 2.07 fold enrichment (6-mer frequency, TF over GST control) in the assay with GABPA; 2.03 fold enrichment (6-mer frequency, TF over GST control) with ERG; 2.01 fold enrichment (6-mer frequency, TF over GST control) with ELF1; 2.03 fold enrichment (6-mer frequency, TF over GST control) with EHF. Further, the binding signal with SPI1 is 2.85 fold enrichment (6-mer frequency, TF over GST control); in the assay with SPIB it was 2.18 fold enrichment (6-mer frequency, TF over GST control); with ELK3 it was 2.24 fold enrichment (6-mer frequency, TF over GST control).
For TCCGCC, the binding signal with FLI1 is 1.57 fold enrichment (6-mer frequency, TF over GST control); in the assay with ELK1, 1.61 fold enrichment (6-mer frequency, TF over GST control); in the assay with GABPA, 1.53 fold enrichment (6-mer frequency, TF over GST control); in the assay with ERG it was 1.69 fold enrichment (6-mer frequency, TF over GST control); in the assay with ELF1 it was 1.7 fold enrichment (6-mer frequency, TF over GST control); in the assay with EHF, 1.73 fold enrichment (6-mer frequency, TF over GST control). In addition, the binding signal with SPI1 is 1.48 fold enrichment (6-mer frequency, TF over GST control); in the assay with SPIB, 1.54 fold enrichment (6-mer frequency, TF over GST control); with ELK3, 1.86 fold enrichment (6-mer frequency, TF over GST control).
TACACT: the binding signal with FLI1 is 1.41 fold enrichment (6-mer frequency, TF over GST control); in the assay with ELK1, 1.57 fold enrichment (6-mer frequency, TF over GST control); with GABPA, 1.51 fold enrichment (6-mer frequency, TF over GST control); with ERG it was 1.58 fold enrichment (6-mer frequency, TF over GST control); with ELF1, 1.5 fold enrichment (6-mer frequency, TF over GST control); in the assay with EHF, 1.62 fold enrichment (6-mer frequency, TF over GST control). Besides, the binding signal is 1.54 fold enrichment (6-mer frequency, TF over GST control) with SPI1; 1.5 fold enrichment (6-mer frequency, TF over GST control) with SPIB; 1.51 fold enrichment (6-mer frequency, TF over GST control) with ELK3.
With TCCAAC, the binding signal in the assay with FLI1 is 1.22 fold enrichment (6-mer frequency, TF over GST control); in the assay with ELK1, 1.24 fold enrichment (6-mer frequency, TF over GST control); with GABPA, 1.22 fold enrichment (6-mer frequency, TF over GST control); with ERG, 1.16 fold enrichment (6-mer frequency, TF over GST control); with ELF1, 1.25 fold enrichment (6-mer frequency, TF over GST control); with EHF it was 1.23 fold enrichment (6-mer frequency, TF over GST control). For the same sequence, the binding signal with SPI1 was 1.18 fold enrichment (6-mer frequency, TF over GST control); in the assay with SPIB, 1.16 fold enrichment (6-mer frequency, TF over GST control); in the assay with ELK3 it was 1.21 fold enrichment (6-mer frequency, TF over GST control).
CTAAGT: the binding signal was 1.21 fold enrichment (6-mer frequency, TF over GST control) with FLI1; 1.17 fold enrichment (6-mer frequency, TF over GST control) with ELK1; 1.26 fold enrichment (6-mer frequency, TF over GST control) with GABPA; 1.18 fold enrichment (6-mer frequency, TF over GST control) with ERG; 1.2 fold enrichment (6-mer frequency, TF over GST control) in the assay with ELF1; 1.26 fold enrichment (6-mer frequency, TF over GST control) in the assay with EHF. For the same sequence, the binding signal is 1.19 fold enrichment (6-mer frequency, TF over GST control) in the assay with SPI1; 1.24 fold enrichment (6-mer frequency, TF over GST control) with SPIB; 1.16 fold enrichment (6-mer frequency, TF over GST control) with ELK3.
As to CCTTGA, the binding signal in the assay with FLI1 is 1.26 fold enrichment (6-mer frequency, TF over GST control); with ELK1, 1.26 fold enrichment (6-mer frequency, TF over GST control); with GABPA it was 1.24 fold enrichment (6-mer frequency, TF over GST control); in the assay with ERG, 1.27 fold enrichment (6-mer frequency, TF over GST control); in the assay with ELF1, 1.25 fold enrichment (6-mer frequency, TF over GST control); with EHF, 1.23 fold enrichment (6-mer frequency, TF over GST control). The binding signal was 1.17 fold enrichment (6-mer frequency, TF over GST control) with SPI1; 1.24 fold enrichment (6-mer frequency, TF over GST control) with SPIB; 1.4 fold enrichment (6-mer frequency, TF over GST control) in the assay with ELK3.
Consider TATATC, for which the binding signal with FLI1 is 1.6 fold enrichment (6-mer frequency, TF over GST control); in the assay with ELK1, 1.62 fold enrichment (6-mer frequency, TF over GST control); with GABPA, 1.55 fold enrichment (6-mer frequency, TF over GST control); with ERG it was 1.48 fold enrichment (6-mer frequency, TF over GST control); in the assay with ELF1 it was 1.58 fold enrichment (6-mer frequency, TF over GST control); in the assay with EHF, 1.59 fold enrichment (6-mer frequency, TF over GST control). In addition, the binding signal with SPI1 was 1.54 fold enrichment (6-mer frequency, TF over GST control); with SPIB it was 1.67 fold enrichment (6-mer frequency, TF over GST control); in the assay with ELK3, 1.42 fold enrichment (6-mer frequency, TF over GST control).
As for TTACAG, the binding signal in the assay with FLI1 is 1.19 fold enrichment (6-mer frequency, TF over GST control); with ELK1, 1.18 fold enrichment (6-mer frequency, TF over GST control); in the assay with GABPA, 1.15 fold enrichment (6-mer frequency, TF over GST control); with ERG, 1.17 fold enrichment (6-mer frequency, TF over GST control); with ELF1 it was 1.22 fold enrichment (6-mer frequency, TF over GST control); in the assay with EHF, 1.13 fold enrichment (6-mer frequency, TF over GST control). Besides, the binding signal with SPI1 is 1.11 fold enrichment (6-mer frequency, TF over GST control); with SPIB, 1.29 fold enrichment (6-mer frequency, TF over GST control); in the assay with ELK3 it was 1.17 fold enrichment (6-mer frequency, TF over GST control).
